Holding throughout (test): DAPPL (digital affinity profiling via proximity ligation, sequencing); 10 mM Tris-HCl pH 7.5, 50 mM NaCl, 1 mM DTT, 4% glycerol, room temperature, 30 min; GST-TFs on glutathione beads, 16-mer random dsDNA library, 0.1% formaldehyde crosslink after washing; high values mean tight binding
Conditions in all cases: protein: recombinant; tags: N-terminal GST; dsDNA, one strand shown

One test deals with T1, FLI1 (Homo sapiens, UniProt Q01543 1-452).
T1 sequence: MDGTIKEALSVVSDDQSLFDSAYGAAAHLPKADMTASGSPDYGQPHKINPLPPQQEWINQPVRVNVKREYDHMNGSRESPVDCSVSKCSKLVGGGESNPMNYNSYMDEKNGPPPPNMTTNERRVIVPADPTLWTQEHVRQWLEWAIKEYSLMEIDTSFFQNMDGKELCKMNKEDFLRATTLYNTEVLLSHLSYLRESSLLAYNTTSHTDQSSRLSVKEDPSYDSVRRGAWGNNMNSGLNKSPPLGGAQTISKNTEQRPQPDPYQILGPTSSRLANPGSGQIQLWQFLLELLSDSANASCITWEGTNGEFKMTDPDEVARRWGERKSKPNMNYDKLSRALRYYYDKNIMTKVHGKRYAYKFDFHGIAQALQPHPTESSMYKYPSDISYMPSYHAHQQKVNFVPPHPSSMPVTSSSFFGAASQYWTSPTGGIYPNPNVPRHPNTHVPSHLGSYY
Put shortly:
(§1)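 GST fusions of human transcription factors were expressed in yeast and captured with glutathione beads. Once given DNA barcodes and pooled alongside a tag-only sample, they were incubated for 30 min at room temperature with 200 nmole of a random double-stranded 16-mer DNA library in Tris/NaCl/DTT/glycerol buffer, then washed, crosslinked (0.1% formaldehyde), proximity-ligated, PCR-amplified and sequenced on an Illumina NextSeq500. The binding signal of each hexamer is its read frequency for a factor divided by its frequency for the tag-only sample.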

In a further test the target is T2, ELK1 (Homo sapiens, UniProt P19419 1-428).
T2 sequence: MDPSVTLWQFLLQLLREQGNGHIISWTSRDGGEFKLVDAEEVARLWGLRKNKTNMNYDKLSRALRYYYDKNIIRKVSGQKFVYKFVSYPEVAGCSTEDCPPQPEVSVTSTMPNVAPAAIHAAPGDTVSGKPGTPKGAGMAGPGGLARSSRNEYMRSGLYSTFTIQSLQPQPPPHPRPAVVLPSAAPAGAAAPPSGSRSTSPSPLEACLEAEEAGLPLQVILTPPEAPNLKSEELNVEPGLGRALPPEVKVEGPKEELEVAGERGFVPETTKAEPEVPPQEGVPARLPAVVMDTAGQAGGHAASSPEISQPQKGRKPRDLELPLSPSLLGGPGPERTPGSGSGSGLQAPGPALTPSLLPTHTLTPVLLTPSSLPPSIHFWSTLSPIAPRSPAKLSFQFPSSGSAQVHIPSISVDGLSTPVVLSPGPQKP
Put shortly:
as §1

The target of another test is T3, GABPA (Homo sapiens, UniProt Q06546 1-454).
T3 sequence: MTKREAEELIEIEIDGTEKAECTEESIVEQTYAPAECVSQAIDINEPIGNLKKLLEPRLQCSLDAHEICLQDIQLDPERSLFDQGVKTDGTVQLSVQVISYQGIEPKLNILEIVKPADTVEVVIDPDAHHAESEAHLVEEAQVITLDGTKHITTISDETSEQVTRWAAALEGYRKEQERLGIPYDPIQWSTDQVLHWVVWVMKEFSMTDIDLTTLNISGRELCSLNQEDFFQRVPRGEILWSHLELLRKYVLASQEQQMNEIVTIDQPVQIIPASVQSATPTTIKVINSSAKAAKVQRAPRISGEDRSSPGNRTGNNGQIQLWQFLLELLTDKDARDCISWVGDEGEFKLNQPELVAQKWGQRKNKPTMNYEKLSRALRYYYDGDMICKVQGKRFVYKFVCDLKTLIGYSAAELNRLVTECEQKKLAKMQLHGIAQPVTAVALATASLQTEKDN
In outline:
as §1

The target in another test is T4, ERG (Homo sapiens, UniProt P11308 1-479).
T4 sequence: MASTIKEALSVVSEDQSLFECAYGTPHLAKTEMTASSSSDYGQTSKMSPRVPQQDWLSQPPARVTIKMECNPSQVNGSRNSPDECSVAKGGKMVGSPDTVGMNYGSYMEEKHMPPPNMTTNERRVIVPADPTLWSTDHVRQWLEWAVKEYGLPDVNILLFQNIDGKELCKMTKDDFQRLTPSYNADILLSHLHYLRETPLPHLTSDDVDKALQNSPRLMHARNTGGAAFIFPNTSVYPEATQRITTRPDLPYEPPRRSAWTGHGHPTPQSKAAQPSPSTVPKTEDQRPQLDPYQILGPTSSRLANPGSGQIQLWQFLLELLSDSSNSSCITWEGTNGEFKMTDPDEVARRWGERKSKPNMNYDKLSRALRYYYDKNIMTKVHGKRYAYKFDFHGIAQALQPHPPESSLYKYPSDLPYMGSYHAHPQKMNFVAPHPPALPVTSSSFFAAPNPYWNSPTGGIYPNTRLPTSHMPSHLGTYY
In outline: as §1

Another test concerns the target ELF1 (Homo sapiens, UniProt P32519 1-619). In outline: as §1
The target in the next test is T5, EHF (Homo sapiens, UniProt Q9NZC4 1-300).
T5 sequence: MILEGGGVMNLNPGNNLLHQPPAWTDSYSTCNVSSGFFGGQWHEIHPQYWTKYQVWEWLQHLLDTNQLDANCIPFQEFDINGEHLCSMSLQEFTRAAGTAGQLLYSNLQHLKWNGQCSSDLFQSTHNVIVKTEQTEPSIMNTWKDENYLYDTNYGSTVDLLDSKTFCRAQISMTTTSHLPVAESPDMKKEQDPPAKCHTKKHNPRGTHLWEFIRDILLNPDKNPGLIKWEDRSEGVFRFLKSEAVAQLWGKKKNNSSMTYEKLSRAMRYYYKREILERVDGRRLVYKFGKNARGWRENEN
In outline: as §1

The target of a further test is SPI1 (Homo sapiens, UniProt P17947 1-270). In outline: as §1
A further test addresses SPIB (Homo sapiens, UniProt Q01892 1-262). In outline: as §1
A further test has as its target T6, ELK3 (Homo sapiens, UniProt P41970 1-407).
T6 sequence: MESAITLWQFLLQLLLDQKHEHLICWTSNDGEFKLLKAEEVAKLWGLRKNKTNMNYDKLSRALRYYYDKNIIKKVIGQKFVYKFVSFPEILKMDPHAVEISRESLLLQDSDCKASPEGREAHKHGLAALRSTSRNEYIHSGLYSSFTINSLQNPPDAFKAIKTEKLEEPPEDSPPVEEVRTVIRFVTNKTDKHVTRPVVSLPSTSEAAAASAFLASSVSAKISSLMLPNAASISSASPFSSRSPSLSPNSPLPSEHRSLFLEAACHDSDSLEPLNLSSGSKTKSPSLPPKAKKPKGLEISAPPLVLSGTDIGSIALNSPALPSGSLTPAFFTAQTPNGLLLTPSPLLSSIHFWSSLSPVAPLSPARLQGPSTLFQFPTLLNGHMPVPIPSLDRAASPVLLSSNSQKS
Put shortly: as §1

ELF1, sequence (P32519 whole entry): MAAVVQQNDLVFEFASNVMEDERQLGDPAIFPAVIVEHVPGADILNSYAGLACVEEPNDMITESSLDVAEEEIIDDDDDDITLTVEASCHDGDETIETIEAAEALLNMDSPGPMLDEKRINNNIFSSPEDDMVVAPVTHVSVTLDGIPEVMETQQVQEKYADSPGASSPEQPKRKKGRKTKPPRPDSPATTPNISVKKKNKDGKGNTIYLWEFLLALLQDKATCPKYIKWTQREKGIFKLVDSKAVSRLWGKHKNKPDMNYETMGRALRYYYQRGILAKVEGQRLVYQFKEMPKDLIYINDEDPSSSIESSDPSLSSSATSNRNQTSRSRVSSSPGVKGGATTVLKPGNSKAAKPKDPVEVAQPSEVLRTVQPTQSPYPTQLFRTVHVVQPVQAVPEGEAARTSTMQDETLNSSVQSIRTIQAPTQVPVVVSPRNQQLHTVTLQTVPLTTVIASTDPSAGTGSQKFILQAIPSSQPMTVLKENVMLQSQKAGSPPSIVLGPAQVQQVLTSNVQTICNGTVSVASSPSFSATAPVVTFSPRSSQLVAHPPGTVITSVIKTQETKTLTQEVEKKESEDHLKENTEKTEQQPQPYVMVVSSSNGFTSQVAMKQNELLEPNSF
SPIB, sequence (Q01892 whole entry): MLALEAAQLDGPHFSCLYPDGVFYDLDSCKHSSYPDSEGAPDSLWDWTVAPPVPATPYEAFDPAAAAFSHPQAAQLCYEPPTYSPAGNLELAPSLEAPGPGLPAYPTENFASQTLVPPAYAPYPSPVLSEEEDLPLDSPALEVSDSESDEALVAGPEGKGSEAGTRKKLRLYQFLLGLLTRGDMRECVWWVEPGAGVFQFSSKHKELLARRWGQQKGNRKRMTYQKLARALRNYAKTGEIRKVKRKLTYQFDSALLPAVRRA

Regarding TTGCAT, the binding signal in the test with FLI1 was 1.5 fold enrichment (6-mer frequency, TF over GST control); with ELK1, 1.43 fold enrichment (6-mer frequency, TF over GST control); with GABPA it was 1.52 fold enrichment (6-mer frequency, TF over GST control); with ERG it was 1.37 fold enrichment (6-mer frequency, TF over GST control); with ELF1, 1.39 fold enrichment (6-mer frequency, TF over GST control); with EHF, 1.4 fold enrichment (6-mer frequency, TF over GST control). Moreover, the binding signal is 1.44 fold enrichment (6-mer frequency, TF over GST control) with SPI1; 1.38 fold enrichment (6-mer frequency, TF over GST control) with SPIB; 1.42 fold enrichment (6-mer frequency, TF over GST control) in the test with ELK3.
Regarding TCACGC, the binding signal with FLI1 was 1.35 fold enrichment (6-mer frequency, TF over GST control); with ELK1, 1.18 fold enrichment (6-mer frequency, TF over GST control); with GABPA it was 1.22 fold enrichment (6-mer frequency, TF over GST control); with ERG, 1.18 fold enrichment (6-mer frequency, TF over GST control); with ELF1, 1.2 fold enrichment (6-mer frequency, TF over GST control); in the test with EHF it was 1.24 fold enrichment (6-mer frequency, TF over GST control). The binding signal is 1.17 fold enrichment (6-mer frequency, TF over GST control) with SPI1; 1.17 fold enrichment (6-mer frequency, TF over GST control) with SPIB; 1.28 fold enrichment (6-mer frequency, TF over GST control) with ELK3.
As to GTTCTC, the binding signal with FLI1 was 1.36 fold enrichment (6-mer frequency, TF over GST control); with ELK1, 1.18 fold enrichment (6-mer frequency, TF over GST control); with GABPA, 1.4 fold enrichment (6-mer frequency, TF over GST control); in the test with ERG, 1.27 fold enrichment (6-mer frequency, TF over GST control); in the test with ELF1, 1.28 fold enrichment (6-mer frequency, TF over GST control); with EHF it was 1.22 fold enrichment (6-mer frequency, TF over GST control). For the same sequence, the binding signal with SPI1 is 1.33 fold enrichment (6-mer frequency, TF over GST control); in the test with SPIB, 1.35 fold enrichment (6-mer frequency, TF over GST control); in the test with ELK3 it was 1.19 fold enrichment (6-mer frequency, TF over GST control).
With ACGAAA, the binding signal with FLI1 was 1.2 fold enrichment (6-mer frequency, TF over GST control); with ELK1 it was 1.12 fold enrichment (6-mer frequency, TF over GST control); with GABPA, 1.15 fold enrichment (6-mer frequency, TF over GST control); in the test with ERG, 1.14 fold enrichment (6-mer frequency, TF over GST control); with ELF1, 1.13 fold enrichment (6-mer frequency, TF over GST control); with EHF it was 1.19 fold enrichment (6-mer frequency, TF over GST control). In addition, the binding signal with SPI1 is 1.14 fold enrichment (6-mer frequency, TF over GST control); in the test with SPIB, 1.16 fold enrichment (6-mer frequency, TF over GST control); with ELK3, 1.07 fold enrichment (6-mer frequency, TF over GST control).
Consider TGGCCT, for which the binding signal in the test with FLI1 is 1.59 fold enrichment (6-mer frequency, TF over GST control); with ELK1, 1.37 fold enrichment (6-mer frequency, TF over GST control); with GABPA, 1.51 fold enrichment (6-mer frequency, TF over GST control); with ERG, 1.54 fold enrichment (6-mer frequency, TF over GST control); in the test with ELF1, 1.48 fold enrichment (6-mer frequency, TF over GST control); with EHF, 1.5 fold enrichment (6-mer frequency, TF over GST control). Besides, the binding signal was 1.55 fold enrichment (6-mer frequency, TF over GST control) with SPI1; 1.48 fold enrichment (6-mer frequency, TF over GST control) with SPIB; 1.29 fold enrichment (6-mer frequency, TF over GST control) in the test with ELK3.
As for GTTCCT, the binding signal is 1.73 fold enrichment (6-mer frequency, TF over GST control) with FLI1; 1.69 fold enrichment (6-mer frequency, TF over GST control) with ELK1; 1.64 fold enrichment (6-mer frequency, TF over GST control) with GABPA; 1.86 fold enrichment (6-mer frequency, TF over GST control) with ERG; 1.72 fold enrichment (6-mer frequency, TF over GST control) with ELF1; 1.73 fold enrichment (6-mer frequency, TF over GST control) with EHF. The binding signal with SPI1 is 2.34 fold enrichment (6-mer frequency, TF over GST control); with SPIB, 1.84 fold enrichment (6-mer frequency, TF over GST control); with ELK3 it was 1.77 fold enrichment (6-mer frequency, TF over GST control).
Regarding CTAAGA, the binding signal in the test with FLI1 was 1.21 fold enrichment (6-mer frequency, TF over GST control); in the test with ELK1 it was 1.22 fold enrichment (6-mer frequency, TF over GST control); with GABPA, 1.16 fold enrichment (6-mer frequency, TF over GST control); with ERG, 1.17 fold enrichment (6-mer frequency, TF over GST control); with ELF1 it was 1.18 fold enrichment (6-mer frequency, TF over GST control); with EHF it was 1.26 fold enrichment (6-mer frequency, TF over GST control). The binding signal is 1.15 fold enrichment (6-mer frequency, TF over GST control) with SPI1; 1.24 fold enrichment (6-mer frequency, TF over GST control) in the test with SPIB; 1.18 fold enrichment (6-mer frequency, TF over GST control) in the test with ELK3.
For TTAATT, the binding signal with FLI1 is 1.38 fold enrichment (6-mer frequency, TF over GST control); with ELK1, 1.34 fold enrichment (6-mer frequency, TF over GST control); with GABPA, 1.42 fold enrichment (6-mer frequency, TF over GST control); with ERG, 1.32 fold enrichment (6-mer frequency, TF over GST control); in the test with ELF1, 1.37 fold enrichment (6-mer frequency, TF over GST control); in the test with EHF, 1.39 fold enrichment (6-mer frequency, TF over GST control). For the same sequence, the binding signal is 1.38 fold enrichment (6-mer frequency, TF over GST control) in the test with SPI1; 1.36 fold enrichment (6-mer frequency, TF over GST control) with SPIB; 1.54 fold enrichment (6-mer frequency, TF over GST control) with ELK3.

For the origin of these results see paper PMC7862700, “An all-to-all approach to the identification of sequence-specific readers for epigenetic DNA modifications on cytosine”.
